Measured values from the supplement of paper PMC3414501.
Where a name gives a salt, the structure may show the parent alone. A number with no mark means an inactive call.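 How the source made its calls: active = score above 5; some higher scores were not called.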

These compounds were tested on S. cerevisiae SK1 pCDA2-eGFP (USY613), sporulating (assay: CDA2-GFP sporulation assay sensitivity score (z-score vs DMSO controls); higher = stronger inhibition of sporulation, active = hit call of the paper).

Q: How did the “CDA2-GFP sporulation assay sensitivity score” value turn out when `CN1[C@@H](CC(=O)c2ccccc2)CCC[C@H]1C[C@H](O)c1ccccc1` [Lobeline hydrochloride] (stock concentration (mM, diluted 1:100): 10) was run?
A: 2.99

Q: How did the “CDA2-GFP sporulation assay sensitivity score” value turn out when `Cc1sc(N)c(C(=O)c2cccc(C(F)(F)F)c2)c1C` (stock concentration (mM, diluted 1:100): 10) was run?
A: 11.1 (active)

Q: Which “CDA2-GFP sporulation assay sensitivity score” value does the source give for `CN(C)CCC(c1ccc(Cl)cc1)c1ccccn1` (stereo unspecified) [Chlorpheniramine] (stock concentration (mM, diluted 1:100): 10) here?
A: -1.3

Q: With `CCCc1nc2c(C)cc(-c3nc4ccccc4n3C)cc2n1Cc1ccc(-c2ccccc2C(=O)O)cc1` [Telmisartan] (stock concentration (mM, diluted 1:100): 10) as the compound, how does the “CDA2-GFP sporulation assay sensitivity score” value read?
A: -1.44

Q: How did the “CDA2-GFP sporulation assay sensitivity score” value turn out when `CCC(C)n1ncn(-c2ccc(N3CCN(c4ccc(OCC5COC(Cn6cncn6)(c6ccc(Cl)cc6Cl)O5)cc4)CC3)cc2)c1=O` (stereo unspecified) [Itraconazole] (stock concentration (mM, diluted 1:100): 10.1) was run?
A: 0.16

Q: `CN1CCC(=C2c3ccccc3CC(=O)c3sccc32)CC1` [Ketotifen fumarate] (stock concentration (mM, diluted 1:100): 8.9) was tested. Which “CDA2-GFP sporulation assay sensitivity score” value did it give?
A: 4.44

Q: With `CC(COc1ccccc1Cc1ccccc1)N1CCCCC1` (stereo unspecified) [Benproperine phosphate] (stock concentration (mM, diluted 1:100): 10) as the compound, how does the “CDA2-GFP sporulation assay sensitivity score” value read?
A: 0.55

Q: Which “CDA2-GFP sporulation assay sensitivity score” value does the source give for `CCOC(=O)[C@H](CCc1ccccc1)N[C@H]1CCc2ccccc2N(CC(=O)O)C1=O` [Benazepril hydrochloride] (stock concentration (mM, diluted 1:100): 9.2) here?
A: -1.49

Q: How did the “CDA2-GFP sporulation assay sensitivity score” value turn out when `CCCCc1nc(Cl)c(CO)n1Cc1ccc(-c2ccccc2-c2nnn[nH]2)cc1` [Losartan potassium] (stock concentration (mM, diluted 1:100): 9.2) was run?
A: -0.41

Q: With `COc1ccnc(C[S+]([O-])c2nc3cc(OC(F)F)ccc3[nH]2)c1OC` (stereo unspecified) [Pantoprazole sodium] (stock concentration (mM, diluted 1:100): 10) as the compound, how does the “CDA2-GFP sporulation assay sensitivity score” value read?
A: 0.75

Q: Which “CDA2-GFP sporulation assay sensitivity score” value does the source give for `O=C1c2c(O)cc(O)cc2OC(c2ccc(O)c(O)c2)C1O` (stereo unspecified) [Taxifolin] (stock concentration (mM, diluted 1:100): 10.1) here?
A: -0.02

Q: `CO[C@H]1/C=C/O[C@@]2(C)Oc3c(C)c(O)c4c(O)c(c(/C=N/N5CCN(C6CCCC6)CC5)c(O)c4c3C2=O)NC(=O)/C(C)=C\C=C\[C@H](C)[C@H](O)[C@@H](C)[C@@H](O)[C@@H](C)[C@H](OC(C)=O)[C@@H]1C` [Rifapentine] (stock concentration (mM, diluted 1:100): 10) was tested. Which “CDA2-GFP sporulation assay sensitivity score” value did it give?
A: 14.2

Q: `Cc1ncc([N+](=O)[O-])n1CC(O)CCl` (stereo unspecified) [Ornidazole] (stock concentration (mM, diluted 1:100): 10) was tested. Which “CDA2-GFP sporulation assay sensitivity score” value did it give?
A: -0.66

Q: For `Clc1ccccc1C(c1ccccc1)(c1ccccc1)n1ccnc1` [Clotrimazole] (stock concentration (mM, diluted 1:100): 10), which “CDA2-GFP sporulation assay sensitivity score” value is on record?
A: 3.7

Q: `Cc1ccc(NC(=O)c2ccc(CN3CCN(C)CC3)cc2)cc1Nc1nccc(-c2cccnc2)n1` [Imatinib mesylate] (stock concentration (mM, diluted 1:100): 8.4) was tested. Which “CDA2-GFP sporulation assay sensitivity score” value did it give?
A: 7.85 (active)

Q: Which “CDA2-GFP sporulation assay sensitivity score” value does the source give for `Cn1c(NCCN(CCO)CCCc2ccc([N+](=O)[O-])cc2)cc(=O)n(C)c1=O` [Nifekalant hydrochloride] (stock concentration (mM, diluted 1:100): 9.2) here?
A: 0.47

Q: For `Cc1ccnc2c1NC(=O)c1cccnc1N2C1CC1` [Viramune] (stock concentration (mM, diluted 1:100): 10), which “CDA2-GFP sporulation assay sensitivity score” value is on record?
A: -3.55

Q: `COc1nc(C)nc(Cl)c1NC1=NCCN1` [Moxonidine hydrochloride] (stock concentration (mM, diluted 1:100): 9.2) was tested. Which “CDA2-GFP sporulation assay sensitivity score” value did it give?
A: 0.6

Q: Which “CDA2-GFP sporulation assay sensitivity score” value does the source give for `Nc1ccn([C@@H]2CS[C@H](CO)O2)c(=O)n1` [Lamivudine] (stock concentration (mM, diluted 1:100): 9.9) here?
A: 1.14

Q: For `CN(CCOc1ccc(NS(C)(=O)=O)cc1)CCc1ccc(NS(C)(=O)=O)cc1` [Dofetilide] (stock concentration (mM, diluted 1:100): 10), which “CDA2-GFP sporulation assay sensitivity score” value is on record?
A: -0.99

Q: `COCCOC(=O)C1=C(C)NC(C)=C(C(=O)OC(C)C)C1c1cccc([N+](=O)[O-])c1` (stereo unspecified) [Nimodipine] (stock concentration (mM, diluted 1:100): 10) was tested. Which “CDA2-GFP sporulation assay sensitivity score” value did it give?
A: 0.44

Q: `COc1ccc(-c2cc(=O)c3c(OC)c(OC)c(OC)c(OC)c3o2)cc1OC` [Nobiletin] (stock concentration (mM, diluted 1:100): 10) was tested. Which “CDA2-GFP sporulation assay sensitivity score” value did it give?
A: 5.43

Q: How did the “CDA2-GFP sporulation assay sensitivity score” value turn out when `CC(=O)[C@H]1CC[C@H]2[C@@H]3CCC4=CC(=O)CC[C@]4(C)[C@H]3CC[C@]12C` [Progesterone] (stock concentration (mM, diluted 1:100): 10) was run?
A: 16.2 (active)

Q: Which “CDA2-GFP sporulation assay sensitivity score” value does the source give for `O=C(O[C@@H]1C[C@@H]2C[C@H]3C[C@H](C1)N2CC3=O)c1c[nH]c2ccccc12` [Dolasetron mesylate] (stock concentration (mM, diluted 1:100): 10.4) here?
A: -1

Q: For `COC(=O)C1=C(C)NC(C)=C(C(=O)OC(C)C)C1c1cccc2nonc12` (stereo unspecified) [Isradipine] (stock concentration (mM, diluted 1:100): 9.9), which “CDA2-GFP sporulation assay sensitivity score” value is on record?
A: 1.45

Q: How did the “CDA2-GFP sporulation assay sensitivity score” value turn out when `COc1ccccc1N1CCN(CCCNc2cc(=O)n(C)c(=O)n2C)CC1` [Urapidil hydrochloride] (stock concentration (mM, diluted 1:100): 10) was run?
A: 1.04

Q: `CC(C)[C@H](N)C(=O)OCCOCn1cnc2c(=O)nc(N)[nH]c21` [Valaciclovir hydrochloride] (stock concentration (mM, diluted 1:100): 9) was tested. Which “CDA2-GFP sporulation assay sensitivity score” value did it give?
A: 0.8

Q: Which “CDA2-GFP sporulation assay sensitivity score” value does the source give for `CC1=Nc2ccc(Cl)cc2S(=O)(=O)N1` [Diazoxide] (stock concentration (mM, diluted 1:100): 10) here?
A: 3.2

Q: How did the “CDA2-GFP sporulation assay sensitivity score” value turn out when `CC[C@H]1OC(=O)[C@H](C)C(=O)[C@H](C)[C@@H](O[C@@H]2O[C@H](C)C[C@H](N(C)C)[C@H]2O)[C@](C)(OC)C[C@@H](C)C(=O)[C@H](C)[C@H]2N(CCCCn3cnc(-c4cccnc4)c3)C(=O)O[C@]12C` [Telithromycin] (stock concentration (mM, diluted 1:100): 10) was run?
A: 4.62

Q: With `CCCCC(=O)N(Cc1ccc(-c2ccccc2-c2nnn[nH]2)cc1)[C@H](C(=O)O)C(C)C` [Valsartan] (stock concentration (mM, diluted 1:100): 10) as the compound, how does the “CDA2-GFP sporulation assay sensitivity score” value read?
A: 0.42

Q: With `C[C@@H]1C[C@H]2[C@@H]3C[C@H](F)C4=CC(=O)C(Cl)=C[C@]4(C)[C@@]3(F)[C@@H](O)C[C@]2(C)[C@@]1(O)C(=O)CO` [Halometasone monohydrate] (stock concentration (mM, diluted 1:100): 10) as the compound, how does the “CDA2-GFP sporulation assay sensitivity score” value read?
A: 0.27

Q: With `COc1ccccc1OCCNCC(O)COc1cccc2[nH]c3ccccc3c12` (stereo unspecified) [Carvedilol] (stock concentration (mM, diluted 1:100): 10) as the compound, how does the “CDA2-GFP sporulation assay sensitivity score” value read?
A: -0.9

Q: For `CCC1=C[C@H]2CN(C1)Cc1c([nH]c3ccccc13)[C@@](C(=O)OC)(c1cc3c(cc1OC)N(C)[C@H]1[C@@](O)(C(=O)OC)[C@H](OC(C)=O)[C@]4(CC)C=CCN5CC[C@]31[C@@H]54)C2` [Vinorelbine bitatrate] (stock concentration (mM, diluted 1:100): 7.2), which “CDA2-GFP sporulation assay sensitivity score” value is on record?
A: 1.77

Q: `COc1cc2nc(N3CCN(C(=O)C4CCCO4)CC3)nc(N)c2cc1OC` (stereo unspecified) [Terazosin] (stock concentration (mM, diluted 1:100): 9.5) was tested. Which “CDA2-GFP sporulation assay sensitivity score” value did it give?
A: 3.45

Q: For `C[C@H]1O[C@H](O[C@H]2[C@H](O)[C@@H](O)[C@@H](O[C@H]3[C@H](O)[C@@H](O)C(O)O[C@@H]3CO)O[C@@H]2CO)[C@H](O)[C@@H](O)[C@@H]1N[C@H]1C=C(CO)[C@@H](O)[C@H](O)[C@H]1O` (stereo partly specified) [Acarbose] (stock concentration (mM, diluted 1:100): 10), which “CDA2-GFP sporulation assay sensitivity score” value is on record?
A: 0.28

Q: `CN1C(=O)CC[C@H]1c1cccnc1` [Cotinine] (stock concentration (mM, diluted 1:100): 10) was tested. Which “CDA2-GFP sporulation assay sensitivity score” value did it give?
A: -0.11
